In PubChem BioAssay AID624255 (Broad Institute, 2012) one finds inhibition data, which are given here for 24 compounds.

Molecules are shown by their SMILES. Values joined by “and” are separate entries in the source; they are usually repeats but may differ in a detail not shown here. Equal values may be shown once. In all, about 77,000 compounds went through this assay and about 4,600 (6%) were called active. About 1% were inconclusive and are not listed.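 How the source made its calls: active means mean inhibition above about 93%, with at least 55% of replicates each passing it (limit read from the data, passing the limit was not always enough); inconclusive means only one of those two conditions holds; inactive means neither condition holds.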 Shown is part of a subset that was picked to be rich in actives.

A short description of the test: growth inhibition of T. cruzi in host fibroblasts – cell-based, beta-gal Tulahuen parasites, NIH3T3 host, luminescence, primary screen (AID 624255). The conditions noted are these: T. cruzi beta-gal in NIH3T3, GalScreen luminescence, 90 h; at 8.34 µM; stronger effect = higher value.
`C/C=C/c1ccc([C@@H]2[C@@H](CO)N(C(=O)CC)[C@H]2CN(C)C(=O)C2CC2)cc1`: the inhibition was 15% (inactive).

Consider `C[C@@H]1CN([C@H](C)CO)S(=O)(=O)c2ccc(C#CC3CCCCC3)cc2O[C@H]1CN(C)C(=O)Cc1ccncc1`, for which the inhibition was 92.8% (inactive) and 91.8% (inactive).

As for `N#C[C@@H]1[C@@H](c2ccc(C#Cc3cccc(F)c3)cc2)[C@H](CO)N1C(=O)C1CCOCC1`, the inhibition was 83.9% (inactive).

For `C[C@H]1CCCCO[C@H](CN(C)Cc2ccccc2)[C@@H](C)CN([C@@H](C)CO)C(=O)c2cc(NC(=O)c3ccccc3)ccc2O1`, the inhibition is 102% (active).

With `CCC(=O)N(C)C[C@@H]1Oc2cc(C#CCN(C)C)ccc2S(=O)(=O)N([C@H](C)CO)C[C@H]1C`, the inhibition is 101% (active).

Take `CNC[C@H]1OCCCC[C@@H](C)Oc2ccc(NS(C)(=O)=O)cc2C(=O)N([C@H](C)CO)C[C@H]1C`: the inhibition is 101% (active).

In the case of `C[C@@H]1CCCCO[C@H](CN(C)C(=O)c2ccccc2)[C@@H](C)CN([C@H](C)CO)C(=O)c2cc(NC(=O)Nc3cccc4ccccc34)ccc2O1`, the inhibition is -46.1% (inactive).

Regarding `Cc1cccc(S(=O)(=O)N2C[C@@H](O)COC[C@H]3O[C@H](CC(=O)Nc4ccc(-c5ccccc5)cc4)CC[C@@H]32)c1`, the inhibition was 94.5% (inactive).

Consider `C[C@H]1CN([C@@H](C)CO)C(=O)c2cc(NC(=O)C3CC3)ccc2O[C@@H]1CN(C)Cc1ccc(Oc2ccccc2)cc1`, for which the inhibition was 66.9% (inactive).

Take `COc1ccc(NC(=O)N(C)C[C@H]2OCCCC[C@H](C)Oc3ccc(NC(=O)Nc4ccc(C(F)(F)F)cc4)cc3C(=O)N([C@@H](C)CO)C[C@@H]2C)cc1`: the inhibition is 110% (active).

As for `C[C@H]1CN([C@@H](C)CO)C(=O)c2cc(C#CC3CCCCC3)cnc2O[C@H]1CN(C)S(=O)(=O)c1ccccc1`, the inhibition was 104% (active).

For `COc1cccc(-c2ccc3c(c2)[C@@H]2[C@@H](CCN2S(=O)(=O)C2=NC(C)C=N2)[C@@H](CO)N3C)c1` (some centres not stated), the inhibition was 6.92% (inactive).

Regarding `C[C@H]1CN([C@@H](C)CO)C(=O)c2cccc(NS(=O)(=O)c3cn(C)cn3)c2O[C@@H]1CN(C)CC1CCCCC1`, the inhibition was 96.2% (active).

In the case of `COc1ccc(S(=O)(=O)Nc2ccc3c(c2)C(=O)N([C@H](C)CO)C[C@H](C)[C@@H](CN(C)S(C)(=O)=O)OCCCC[C@@H](C)O3)cc1`, the inhibition is 50.1% (inactive).

Take `COc1ccc(CN(C)C[C@H]2Oc3ccc(NC(=O)Cc4ccccc4)cc3CC(=O)N([C@@H](C)CO)C[C@@H]2C)cc1`: the inhibition was 74% (inactive).

On to `CC(C)C#Cc1ccc2c(c1)O[C@@H](CN(C)C(=O)NC(C)C)[C@H](C)CN([C@H](C)CO)S2(=O)=O`, for which the inhibition is 55.8% (inactive).

Regarding `Cc1noc(C)c1S(=O)(=O)N(C)C[C@@H]1OCCCC[C@@H](C)Oc2ccc(NC(=O)c3ccccc3)cc2C(=O)N([C@@H](C)CO)C[C@@H]1C`, the inhibition was 14.7% (inactive).

As to `C[C@H](CO)N1C[C@H](C)[C@@H](CN(C)S(=O)(=O)c2cccs2)OCc2ccccc2-c2ccccc2C1=O`, the inhibition is 24.1% (inactive).

For the compound `CC(=O)N1C[C@@H]2[C@H](c3ccccc31)[C@H](CO)N2C(=O)Nc1ccc(F)cc1`, the inhibition was -6.85% (inactive).

For the compound `O=C(C[C@@H]1CC[C@@H](NC(=O)Nc2ccc(F)cc2)[C@H](CO)O1)NCCN1CCCC1`, the inhibition is 30.1% (inactive).

As for `COc1ccccc1S(=O)(=O)N[C@@H]1CC[C@H](CC(=O)N2CCN(C)CC2)O[C@@H]1CO`, the inhibition is -19.7% (inactive).

Turning to `O=C(c1cccnc1)N1CC[C@H]2[C@H](CO)Nc3ccc(-c4ccc(F)cc4)cc3[C@H]21`, the inhibition was 74.7% (inactive).

Turning to `COc1ccc(NC(=O)Nc2ccc3c(c2)C(=O)N([C@H](C)CO)C[C@H](C)[C@@H](CN(C)C(=O)Nc2ccc(OC)cc2)OCCCC[C@H](C)O3)cc1`, the inhibition was -4.89% (inactive).

In the case of `CO[C@@H]1CN(C)C(=O)c2ccc(NS(=O)(=O)c3cn(C)cn3)cc2OC[C@H](C)N(CCC(F)(F)F)C[C@@H]1C`, the inhibition is 40.1% (inactive).
